A selection: hits, their analogues and other compounds. The true share with any hit is near 18%.
Six1-Eya2 blk: blocks human Six1 binding to Eya2; actives 0.56% (n = 360,000); AlphaScreen GST-Six1/His-Eya2 binding, biochemical; active compounds read low; activity change, % (no concentration beside the values); Q15475+O00167; AID 651725; in the data active = activity change below about -65%; inconclusive = mostly about -30% to -63%
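Compounds are tested against tagged Six1 and Eya2 proteins bridged by glutathione donor and nickel acceptor beads; after a one-hour incubation at 37 °C without light, AlphaScreen emission is recorded.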
TDP1 block: TDP1 (human) enzyme inhibition | recombinant TDP1, AlphaScreen DNA substrate cleavage | Potency, µM (top dose mostly 130 µM), inactives show at the top dose activity change, negative = inhibition, most hits filed as inhibitors | actives 0.28% (n = 350,000) | AID 485290; also: potency is read from the fitted curve at half-maximal effect; nearly all actives have a fitted effect of over 40% in size
Target sequence (Q9NUW8 whole entry, looked up): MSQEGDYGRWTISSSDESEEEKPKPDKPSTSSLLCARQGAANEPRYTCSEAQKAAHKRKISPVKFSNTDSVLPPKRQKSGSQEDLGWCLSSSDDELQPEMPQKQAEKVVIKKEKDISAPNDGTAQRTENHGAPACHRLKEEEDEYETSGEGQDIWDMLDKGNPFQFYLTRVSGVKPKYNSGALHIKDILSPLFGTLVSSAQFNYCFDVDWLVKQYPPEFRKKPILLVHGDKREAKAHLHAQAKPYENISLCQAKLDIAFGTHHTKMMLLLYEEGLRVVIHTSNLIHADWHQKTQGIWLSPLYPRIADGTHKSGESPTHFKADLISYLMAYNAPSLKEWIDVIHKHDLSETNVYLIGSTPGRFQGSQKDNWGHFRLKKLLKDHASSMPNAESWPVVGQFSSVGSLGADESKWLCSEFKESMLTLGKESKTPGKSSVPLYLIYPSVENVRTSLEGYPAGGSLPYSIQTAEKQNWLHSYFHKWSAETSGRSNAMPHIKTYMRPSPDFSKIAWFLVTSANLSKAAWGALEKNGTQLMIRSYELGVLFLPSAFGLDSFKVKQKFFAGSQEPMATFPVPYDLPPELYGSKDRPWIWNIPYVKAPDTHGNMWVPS
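AlphaScreen read-out: signal falls as enzyme removes the 3' tyrosine-FITC from a 5'-biotinylated DNA oligo (15 nM, 5 min, RT). Enzyme was E. coli-made recombinant Tdp1 at 1 nM, exposed to compound for 15 min beforehand; beads 10 ug/ml, 10 min.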
TDP1 cell noCPT: qHTS for Inhibitors of human tyrosyl-DNA phosphodiesterase 1 (TDP1): qHTS in cells in absence of CPT; DT40 Tdp1-/- hTDP1 cells, no CPT, ATP luminescence, 48 h; Potency, µM (series often up to 46.2 µM), for the others: top-dose activity change, negative = growth inhibition, hits mostly inhibitors; actives 15% (n = 420,000); AID 686978, 2013; also: potency is read from the fitted curve at half-maximal effect; nearly all actives have a fitted effect of over 55% in size
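No-CPT arm: Tdp1-/-;hTDP1 DT40 cells (400/well) plus compounds, incubated ≥48 hr at 37 °C. Readout CellTiter-Glo luminescence.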
CtBP-E1A inh: inhibitors of CtBP/E1A interaction; activity change, % (no concentration beside the values); AID 651724; AlphaScreen GST-E1A/His-CtBP binding, 1536-well; active compounds read low; actives 0.49% (n = 340,000); in the data active = activity change below about -65%; inconclusive = mostly about -30% to -63%
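Protein mix (5X: 125 nM each GST-E1A, His-CtBP) was incubated with pinned compound 2 h at 37 deg C in dark, in 50 mM Tris pH 8.0 buffer with 300 mM NaCl. Glutathione donor and nickel acceptor beads followed; AlphaScreen signal read after 1 h.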
TDP1 cell CPT: growth inhibition of DT40 Tdp1-/-;hTDP1 cells with camptothecin (screen for TDP1 inhibitors); actives 12% (n = 420,000); chicken DT40 Tdp1-/-;hTDP1 cells + 20 nM CPT, ATP luminescence, 48 h; Potency, µM (series often up to 46.2 µM), without a hit: at the highest dose activity change, negative = growth inhibition, usual class: inhibitors; also: potency is read from the fitted curve at half-maximal effect; nearly all actives have a fitted effect of over 55% in size
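Chicken DT40 Tdp1-/- cells stably complemented with human TDP1 were seeded at 400 cells/well in medium containing 20 nM camptothecin, exposed to pin-transferred compounds, and grown at 37 °C for at least 48 hr. Viability was read as ATP luminescence.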
IL-1B inflam inh: inhibitors of inflammasome signaling (IL-1 beta secretion); THP-1 LPS/ATP IL-1B secretion, AlphaLISA, 16 h; active compounds read low; activity change, % at 57.5 µM; actives 4.7% (n = 360,000); in the data active = activity change below about -50%; inconclusive = mostly about -30% to -49%
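THP-1 cells pretreated 1 hr with compounds (up to 57.5 uM final), then stimulated with LPS (250 ng/mL final) plus ATP (1.25 mM final); secreted IL-1B measured by AlphaLISA after 16 hr, decreased signal indicating inhibition.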
Numbers without * were called inactive; ? = inconclusive; / = not tested or not shown; [ ] = dose if it differs, or a comment. Unless noted, calls follow the shape of the dose curve; as a rule, active = well fitted curve in the direction sought with a large enough effect; inconclusive = small, poorly fitted or top-dose-only effect, or another doubt; inactive = no such curve, though single readings can be large; an effect the other way counts as inactive or inconclusive. % is scaled to controls: 0 for no effect and ±100 for the full control effect.

SMILES	Six1-Eya2 blk	TDP1 block	TDP1 cell noCPT	CtBP-E1A inh	TDP1 cell CPT	IL-1B inflam inh
O=C(CCl)N(Cc1cc(=O)[nH]c2ccccc12)c1ccccc1	-18	/	2.3µM*	/	4.1µM*	-78*
CC1C=CC=CC=CC=CC=CC=CC=CC(OC2OC(C)C(O)C(N)C2O)CC2OC(O)(CC(O)CC(O)C(O)CCC(O)CC(O)CC(=O)OC(C)C(C)C1O)CC(O)C2C(=O)O (stereo unspecified)	-75*	/	3.3µM*	0	4.6µM*	63
COc1ccc(C(CCNC(C)c2ccccc2)c2ccc(F)cc2)cc1 (stereo unspecified)	18	5%	7.3µM*	9	7.3µM*	-50*
COc1ccc(Cc2nc3ccc(C(=O)NCc4cc(C)no4)cc3o2)cc1	-2	3%	-30%	-13	-21%	-11
COc1ccc(NC2=NC(C)(CO)CS2)cc1 (stereo unspecified)	-2	5%	-30%	/	-1%	6
Fc1ccc(-c2ccc(CNCCSc3nnnn3-c3ccccc3)o2)cc1Cl	/	5%	-16%	/	-15%	/
CCC(C)Sc1nc2c(c(=O)[nH]c(=O)n2C)n1Cc1ccccc1Cl (stereo unspecified)	-7	-2%	?	1	?	37
Cc1ccc(NC(=O)C2CCN(S(=O)(=O)c3c(C)noc3/C=C/c3ccco3)CC2)cc1C	/	2%	13µM*	/	?	/
C[C@H]1CCCCO[C@H](CN(C)C(=O)Nc2ccc(F)cc2)[C@@H](C)CN([C@@H](C)CO)C(=O)c2cc(NC(=O)Nc3ccc4c(c3)OCO4)ccc2O1	-20	/	?	3	21µM*	-17
O=C(CN1CCN(C(=O)c2ccco2)CC1)Nc1ccccc1	4	10%	-12%	4	11%	5
COc1ccc(C(=O)N(Cc2ccc(N(C)C)cc2)CC2CCCO2)cc1 (stereo unspecified)	/	2%	-16%	/	?	/
CCCCN(C)C(=O)c1nc2ccccn2c1CN1CCN(c2cnccn2)CC1	9	3%	4%	1	5%	0
Cc1ccccc1C(=O)Nc1cccc(NC(=O)Cn2cnc3c(=O)n(C)c(=O)n(C)c32)c1	-3	7%	8.2µM*	-8	10µM*	47
Cc1nnc(C)c2c(C)n(-c3cccc4cccnc34)c(C)c12	/	4%	/	/	/	/
COc1cc2[nH]c(C(=O)NCCc3ccccc3)cc2c(OC)c1OC	-11	/	?	-1	-15%	?
CCCCNc1c(-c2ccc(OC)c(Sc3ccc(OC)cc3)c2)nc2ccccn12	-20	/	9.2µM*	-18	4.1µM*	-104*
Cc1ccc(C(C(=O)NCc2ccc(F)cc2)N(CCCO)C(=O)C2COc3ccccc3O2)o1 (stereo unspecified)	-4	-5%	?	/	?	-4
COCCn1c(=O)[nH]c2cc(C(=O)NCCN3CCN(c4cccc(Cl)c4)CC3)ccc2c1=O	-11	2%	3.3µM*	-19	15µM*	22
CC#CCN1c2ccccc2[C@]23C[C@@H](C(=O)OC)N(C(=O)c4cc(C)oc4C)C2=NC(C(=O)OC)=C(C(=O)OC)[C@H]13	-19	8%[12.3 µM]	?	-8	-1%	-21
COC(=O)C1=C(C)N(Cc2ccccc2)C(=NCc2cc(OC)c(OC)c(OC)c2)N[C@H]1c1ccccc1	3	/	15µM*	0	21µM*	?
CCc1ccccc1-n1ncc(C(=O)Nc2ccc(OC)cc2)c1C	-12	/	?	-9	-7%	-65*
C/C=C/CSc1nc2c(c(=O)[nH]c(=O)n2C)n1CCC	-8	0%	?	11	-3%	-12
CCOc1ccc(NS(=O)(=O)c2ccc(C(=O)N(C)Cc3cccc(OC)c3OC)cc2)cc1	-9	5%	15µM*	0	15µM*	0
Clc1ccc(-c2nnc(CSc3nnc(-c4cccs4)o3)o2)cc1	-3	8%	-1%	1	5%	1
O=C(NCCS(=O)(=O)N1CCN(C(=O)c2ccco2)CC1)c1ccccc1	-4	/	-8%	6	-4%	-1
CCOCCCN(C(=O)Cn1nnc(-c2ccc(C)o2)n1)C(C(=O)NC1CCCC1)c1ccc(C)o1 (stereo unspecified)	-12	5%	?	-8	?	-52*
